The supplement of paper PMC13380429
Unmarked numbers belong to inactive results.

Test system: Vero E6 infected with SARS-CoV-2
Test: inhibition of SARS-CoV-2 cytopathic effect; higher = more antiviral protection, active = above 15
Settings: 48 h

Structure (SMILES) | inhibition of SARS-CoV-2 cytopathic effect (1 nM) [%] | inhibition of SARS-CoV-2 cytopathic effect (8.33 nM) [%] | inhibition of SARS-CoV-2 cytopathic effect (100 nM) [%] | inhibition of SARS-CoV-2 cytopathic effect (833.33 nM) [%] | inhibition of SARS-CoV-2 cytopathic effect (10000 nM)
O=c1[nH]c2cc(C(F)(F)F)c(N3CCOCC3)cc2n(CP(=O)(O)O)c1=O | 0.45 | 0.83 | -1.59 | 1.35 | -2.92%
CS(=O)(=O)CCNCc1nc(-c2ccc3ncnc(Nc4ccc(OCc5cccc(F)c5)c(Cl)c4)c3c2)cs1 | 1.4 | 3.81 | 0.15 | -4.71 | -4.14%
N[C@@H]1CONC1=O [cycloserine-(D)] | -2.12 | -4.07 | -2.78 | -4.11 | -3.61%
Cc1sc(C)c2c1CCC=C2c1c[nH]cn1 | -1.05 | -1.35 | -1.5 | -2.81 | -2.28%
Cc1nc2ccc(Oc3ccc(F)cc3)cc2c(=O)n1C[C@H]1CCCN(C(C)C)C1 | 0.11 | 0.49 | 1.67 | 0.07 | -5.71%
Cc1cc(-c2nncc3c(C(C)(C)C)c(OCc4ncnn4C)nn23)no1 | 1.59 | -1.07 | 0.62 | -3.08 | -1.02%
C[C@@H](N)[C@@H](O)c1ccccc1 [1S,2R-phenylpropanolamine] | -1.52 | -0.06 | -0.95 | -0.75 | 0.8%
C=C1/C(=C\C=C2/CCC[C@]3(C)[C@@H]([C@H](C)/C=C/[C@H](C)C(C)C)CC[C@@H]23)C[C@@H](O)C[C@@H]1O [doxercalciferol] | 0.83 | 0.03 | 0.98 | 2.04 | 2.69%
Cc1nc(Nc2ccc(F)cc2)nc(N2CCc3ccccc3C2C)c1C (stereo not given) [revaprazan] | 0.41 | 1.64 | 2.31 | 1.17 | 1.72%
C[C@@H]1NC(C)(C)CO[C@@]1(O)c1cccc(Cl)c1 [radafaxine] | -2.6 | 3.35 | 6.44 | 7.12 | -0.21%
Clc1ccc(-c2nc3sccn3c2/C=N/OCc2ccc(Cl)c(Cl)c2)cc1 | -0.5 | -0.99 | -1.16 | -0.11 | 0.21%
CC(C)NC[C@@H](O)c1ccc(O)c(O)c1 (racemic) [isoprenaline] | 1.39 | -0.18 | -0.08 | 0.77 | -2.47%
CC(C)=CCC/C(C)=C/CC/C(C)=C/CC[C@]1(C)CCc2cc(O)cc(C)c2O1 [delta-tocotrienol] | 0.39 | -1.44 | 2.83 | 7.95 | 2.88%
C=C1c2cccc(O)c2C(=O)C2=C(O)[C@]3(O)C(=O)C(C(N)=O)=C(O)[C@@H](N(C)C)[C@@H]3[C@@H](O)[C@H]12 [methacycline] | 1.27 | -0.1 | 1.49 | 0.36 | 2.34%
CCN(CC)CCOc1ccc(C(O)(Cc2ccc(Cl)cc2)c2ccc(C)cc2)cc1 (stereo not given) [Triparanol] | -0.73 | 1.69 | -1.43 | -2.54 | 51.4% (active)
CC#CCn1c(N2CCC[C@@H](N)C2)nc2c1c(=O)n(Cc1nc(C)c3ccccc3n1)c(=O)n2C [linagliptin] | 0.74 | -3.62 | -0.93 | -3.72 | -11.3%
CN[C@@H](C)C(=O)N[C@H]1CCCC[C@H]2CC[C@@H](C(=O)N[C@@H](c3ccccc3)c3cn(CCCCc4ccc(CCCCn5cc([C@@H](NC(=O)[C@@H]6CC[C@@H]7CCCC[C@H](NC(=O)[C@H](C)NC)C(=O)N76)c6ccccc6)nn5)cc4)nn3)N2C1=O | -2.38 | -0.21 | -2.09 | -4.99 | -13.1%
